Unmarked numbers belong to inactive results. Inconclusive results are not listed. Calls of active or inactive are those of the source. Unless noted, calls come from the whole dose curve.

Assay [1] in a line: Nuclear factor erythroid 2-related factor 2/antioxidant responsive element (Nrf2/ARE) small molecule agonists: qHTS cell viability counter screen in human keratinocytes (AID 1919968; active = well fitted curve in the direction sought with a large enough effect in the repeat runs; an effect the other way counts as inactive or inconclusive; note: nearly all actives have a fitted effect of over 55% in size; note: potency is the fitted concentration of half-maximal effect). Put shortly: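 Measured as CellTiter-Fluor fluorescence, this readout tracks cytotoxicity in the same wells as the ARE-luciferase screen. HaCaT reporter cells (1,500/well) received compounds after a 5 h pre-incubation and were exposed for 23 h.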

A short description of assay [2]: Nuclear factor erythroid 2-related factor 2/antioxidant responsive element (Nrf2/ARE) small molecule agonists: luciferase reporter gene qHTS assay in human keratinocytes (AID 1919969). Note: nearly all actives have a fitted effect of over 35% in size.
Assay [3] deals with Gonadotropin-releasing hormone receptor (Homo sapiens) (UniProt P30968). The assay can be described thus: Human gonadotropin-releasing hormone receptor (GnRHR) small molecule agonists, calcium flux assay in GnRHR-HEK293 cells (AID 1920063). Note: nearly all actives have a fitted effect of over 35% in size. Put shortly: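 Fluorescence kinetics (480 nm excitation, 540 nm emission; 3 min, 1 s steps) report calcium mobilisation in human GnRHR-HEK293 cells in agonist mode. Dye incubation: 1 h, 37 C.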
Gonadotropin-releasing hormone receptor (Homo sapiens), sequence (P30968 whole entry, looked up): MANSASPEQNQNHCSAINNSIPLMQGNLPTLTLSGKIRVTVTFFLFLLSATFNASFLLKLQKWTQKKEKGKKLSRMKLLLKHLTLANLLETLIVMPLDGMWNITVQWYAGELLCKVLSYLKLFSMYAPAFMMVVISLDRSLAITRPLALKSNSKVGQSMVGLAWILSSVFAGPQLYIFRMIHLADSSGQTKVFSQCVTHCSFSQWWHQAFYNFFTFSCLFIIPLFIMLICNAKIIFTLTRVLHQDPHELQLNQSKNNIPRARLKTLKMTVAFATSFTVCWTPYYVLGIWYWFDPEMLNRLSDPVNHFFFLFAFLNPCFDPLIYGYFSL
(In general: Calcium assays in cells follow changes in intracellular calcium, usually with a dye or a luminescent sensor.)

In assay [4] the target is KiSS-1 receptor (Homo sapiens) (UniProt Q969F8). Briefly: Human kisspeptin (KISS1R) small molecule agonists, calcium flux assay in KISS1R-HEK293 cells (AID 1920064; active = well fitted curve in the direction sought with a large enough effect in the repeat runs; an effect the other way counts as inactive or inconclusive). Put shortly: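 Measures KISS1R agonism through calcium-sensitive dye fluorescence in stably transfected HEK293 cells, read for 3 min after pin-tool compound delivery; 15-point titrations in triplicate.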
KiSS-1 receptor (Homo sapiens), sequence (Q969F8 whole entry, looked up): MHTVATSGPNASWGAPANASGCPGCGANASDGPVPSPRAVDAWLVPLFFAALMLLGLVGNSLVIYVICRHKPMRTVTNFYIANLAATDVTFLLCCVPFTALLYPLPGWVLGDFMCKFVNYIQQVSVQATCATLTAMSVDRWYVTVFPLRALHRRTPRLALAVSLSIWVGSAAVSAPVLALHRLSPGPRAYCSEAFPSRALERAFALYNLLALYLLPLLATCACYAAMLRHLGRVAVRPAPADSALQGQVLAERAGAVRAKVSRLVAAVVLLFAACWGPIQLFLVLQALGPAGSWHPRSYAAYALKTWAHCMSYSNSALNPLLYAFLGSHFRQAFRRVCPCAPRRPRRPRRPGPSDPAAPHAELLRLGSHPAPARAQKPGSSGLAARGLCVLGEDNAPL
Assay [5] in a line: G protein-coupled receptor (GPCR) small molecule agonists, calcium flux assay: HEK293 wild type cell line counter screen (AID 1920065). Put shortly:
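Readout: fluorescence at 480 nm excitation/540 nm emission, sampled at 1 s intervals for 3 min. Cells had been cultured 18 h, then dye-loaded 1 h at 37 C before compound or ATP addition.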

Assay [6] can be described thus: p53 small molecule agonists, cell-based qHTS assay with rat liver microsomes: qHTS cell viability counter screen (AID 1963580). Note: nearly all actives have a fitted effect of over 45% in size. In short, it runs like this: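 p53RE-bla HCT-116 cells (4,000/well) rested 5 h at 37 C, then given Tox21 compounds in DMSO with rat liver microsomes (0.5 mg/mL final) plus NADPH (0.5 mg/mL final) for 16 h at 37 C. Viability read by CellTiter-Glo luminescence after 30 min at room temperature.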
For orientation: In qHTS, concentration-response curves come from the screen itself.

Assay [7] is described as follows: p53 small molecule agonists, cell-based qHTS assay: qHTS cell viability counter screen (AID 1963581). Note: nearly all actives have a fitted effect of over 45% in size. Put shortly: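 In the same plates used for the p53 bla reporter, HCT-116 cells given compounds for 16 h at 37 C received CellTiter-Glo; luminescence was recorded 30 min later at room temperature.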
The target of assay [8] is 5-hydroxytryptamine receptor 2A (Homo sapiens) (UniProt P28223). Briefly: 5-hydroxytryptamine receptor 2A (HTR2A) small molecule antagonists, cell-based qHTS assay (AID 1963586). Note: nearly all actives have a fitted effect of over 45% in size. Put shortly: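 Antagonist-mode intracellular calcium assay: DOI (4 nM) added after 5 min compound pre-incubation at room temperature to dye-loaded HTR2A-CHO cells. Fluorescence followed for 3 min, sampled every second.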
5-hydroxytryptamine receptor 2A (Homo sapiens), sequence (P28223 whole entry, looked up): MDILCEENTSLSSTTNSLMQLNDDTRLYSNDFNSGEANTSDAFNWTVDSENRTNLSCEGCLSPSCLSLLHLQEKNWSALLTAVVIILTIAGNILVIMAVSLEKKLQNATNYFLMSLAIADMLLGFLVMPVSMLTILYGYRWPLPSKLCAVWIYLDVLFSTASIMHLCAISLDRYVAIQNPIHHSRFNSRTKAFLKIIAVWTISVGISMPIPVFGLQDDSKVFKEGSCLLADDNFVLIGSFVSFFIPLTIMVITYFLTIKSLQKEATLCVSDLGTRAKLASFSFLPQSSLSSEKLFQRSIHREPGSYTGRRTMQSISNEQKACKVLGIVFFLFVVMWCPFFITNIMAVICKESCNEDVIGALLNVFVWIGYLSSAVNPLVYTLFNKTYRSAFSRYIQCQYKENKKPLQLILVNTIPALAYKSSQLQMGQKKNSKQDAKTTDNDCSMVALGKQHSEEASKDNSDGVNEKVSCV

Assay [9] has the same target. The assay can be described thus: 5-hydroxytryptamine receptor 2A (HTR2A) small molecule agonists, cell-based qHTS assay (AID 1963587). Note: nearly all actives have a fitted effect of over 30% in size. Put shortly:
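HTR2A-CHO cells, plated 18 h at 37 C/5% CO2, dye-loaded 1 h at 37 C; compounds in DMSO added by pin tool (agonist mode). Intracellular calcium flux read as kinetic fluorescence on FDSS over 2 min at 1 s intervals.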

Assay [10] concerns the target Muscarinic acetylcholine receptor M1 (Homo sapiens) (UniProt P11229). Briefly: Cholinergic receptor muscarinic 1 (CHRM1) small molecule antagonists, cell-based qHTS assay (AID 1963588). Note: nearly all actives have a fitted effect of over 40% in size. Note: potency is the fitted concentration of half-maximal effect. In short, it runs like this:
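CHRM1-CHO calcium-flux assay, antagonist mode. Cells were seeded 18 h, dye-loaded 1 h at 37 C and given compound for 5 min at RT, then acetylcholine was added at 50nM. FDSS fluorescence was read 3 min; 15 concentrations, three runs.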

Assay [11] has the same target. The assay can be described thus: Cholinergic receptor muscarinic 1 (CHRM1) small molecule agonists, cell-based qHTS assay (AID 1963589). Note: nearly all actives have a fitted effect of over 35% in size. In short, it runs like this: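 Each compound was tested at 15 concentrations across three independent runs on dye-loaded CHO cells stably expressing human CHRM1, reading intracellular calcium fluorescence kinetically at 1 sec intervals.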

Assay [12] can be described thus: cAMP Responsive Elements (CRE) small molecule agonists, cell-based qHTS assay (AID 1963590). In short, it runs like this:
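Cell line: CRE-bla HEK 293T; medium DMEM/10% dialyzed FBS/0.1 mM NEAA/1 mM pyruvate/25 mM HEPES; 3 h compound exposure; beta-lactamase FRET readout after 2 h substrate loading at RT.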

Assay [13] is described as follows: cAMP Responsive Elements (CRE) small molecule antagonists, cell-based qHTS assay (AID 1963591; active = well fitted inhibition curve with a large enough effect in the signal ratio in the repeat runs, not every such curve was filed as active; the % refers to the signal ratio). In short, it runs like this:
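Inhibition of NKH477-driven (0.25 uM final) CRE-beta-lactamase signal in HEK293T cells, 3 h compound exposure at 37 °C, detected by FRET substrate fluorescence.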

Assay [14] deals with Beta-2 adrenergic receptor (Homo sapiens) (UniProt P07550). The assay can be described thus: Adrenergic beta2 receptor (ADRB2) small molecule antagonists, cell-based qHTS assay (AID 1963592). Note: series mostly up to about 92 µM; nearly all actives have a fitted effect of over 50% in size. Put shortly:
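Cells (CHO, stable ADRB2 overexpression) incubated 18-20hr at 37C; compounds added from DMSO; agonist mix (1nM isoproterenol, 100uM IBMX, 25uM Ro-20-1724) added; 0.5hr RT; d2-cAMP and anti-cAMP-cryptate added; 1hr RT; 665/615 nm read.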

For assay [15] the target is unchanged. Briefly: Adrenergic beta2 receptor (ADRB2) small molecule agonists, cell-based qHTS assay (AID 1963593).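 Note: CHO cells stably overexpressing human ADRB2.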 In short, it runs like this:
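CHO cells stably over-expressing ADRB2 were plated overnight at 37C, then dosed with compounds plus a stimulation mix containing 100uM IBMX and 25uM Ro-20-1724 for 0.5hr at room temperature. cAMP was measured by HTRF competition, 1hr.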

In assay [16] the target is D(2) dopamine receptor (Homo sapiens) (UniProt P14416). Briefly: Dopamine D2 receptor (DRD2) small molecule agonists, cell-based qHTS assay (AID 1963594). Note: nearly all actives have a fitted effect of over 35% in size. Put shortly: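 HEK293 cells stably expressing DRD2 were cultured 24 h at 37 C, then given Ro20-1724 (0.1 mM final) and compounds for 10 min at room temperature. NKH477 (200nM) was then added for 30 min. cAMP was read by HTRF.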
D(2) dopamine receptor (Homo sapiens), sequence (P14416 whole entry, looked up): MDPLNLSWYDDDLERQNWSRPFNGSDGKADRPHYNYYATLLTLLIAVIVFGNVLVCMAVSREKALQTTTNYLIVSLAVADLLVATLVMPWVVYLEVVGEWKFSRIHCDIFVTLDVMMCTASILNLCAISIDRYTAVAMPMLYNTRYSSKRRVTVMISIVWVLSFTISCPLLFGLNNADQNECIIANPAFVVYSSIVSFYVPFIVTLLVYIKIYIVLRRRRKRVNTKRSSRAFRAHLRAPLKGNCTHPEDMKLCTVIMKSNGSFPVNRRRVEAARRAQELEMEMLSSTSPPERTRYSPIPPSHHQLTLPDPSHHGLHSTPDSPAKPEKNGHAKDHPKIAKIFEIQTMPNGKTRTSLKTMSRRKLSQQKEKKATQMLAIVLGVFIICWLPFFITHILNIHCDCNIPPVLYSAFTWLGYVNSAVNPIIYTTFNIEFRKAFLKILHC

Assay [17] shares this target. The assay can be described thus: Dopamine D2 receptor (DRD2) small molecule antagonists, cell-based qHTS assay (AID 1963595; active = well fitted inhibition curve with a large enough effect in the signal ratio in the repeat runs, with a control signal flat; the % refers to the signal ratio). In short, it runs like this:
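HEK293 cells stably expressing DRD2 were preincubated with 0.1 mM Ro20-1724, then with compound for 10 min at room temperature. Cells were stimulated with 200 nM NKH477 plus 12 nM quinpirole for 30 min, and cAMP was read by HTRF.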

Assay [18] is described as follows: p53 small molecule agonists, cell-based qHTS assay with human liver microsomes: qHTS cell viability counter screen (AID 1963579). Note: nearly all actives have a fitted effect of over 45% in size. Put shortly: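 Metabolic activation used human liver microsomes and NADPH, both 0.5 mg/mL final, over 16 hours at 37 C on p53RE-bla cells (4,000/well). Cytotoxicity measured by CellTiter-Glo luminescence, 30 min at room temperature.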

Assay [19] in a line: p53 small molecule agonists, cell-based qHTS assay (AID 1963582; active = well fitted activation curve with a large enough effect in the signal ratio in the repeat runs, not every such curve was filed as active; the % refers to the signal ratio). Put shortly:
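Compounds are pin-transferred in DMSO onto p53RE-bla cells and incubated 16 h at 37 C. The B/G FRET beta-lactamase substrate is then applied for 2 h at RT and fluorescence recorded.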

Muscarinic acetylcholine receptor M1 (Homo sapiens), sequence (P11229 whole entry, looked up): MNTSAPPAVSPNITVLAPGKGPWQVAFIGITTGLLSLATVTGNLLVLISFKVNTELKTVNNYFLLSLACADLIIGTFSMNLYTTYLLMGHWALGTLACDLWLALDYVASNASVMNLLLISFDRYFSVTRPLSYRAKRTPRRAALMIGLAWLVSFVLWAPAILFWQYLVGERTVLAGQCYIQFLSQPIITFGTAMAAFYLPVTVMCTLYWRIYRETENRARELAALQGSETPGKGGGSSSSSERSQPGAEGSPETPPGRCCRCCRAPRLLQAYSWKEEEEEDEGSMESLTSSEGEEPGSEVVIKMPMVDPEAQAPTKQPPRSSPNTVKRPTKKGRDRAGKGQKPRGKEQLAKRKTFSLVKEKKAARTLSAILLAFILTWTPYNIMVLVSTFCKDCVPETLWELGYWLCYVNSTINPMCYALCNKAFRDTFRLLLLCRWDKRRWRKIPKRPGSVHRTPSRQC
Beta-2 adrenergic receptor (Homo sapiens), sequence (P07550 whole entry, looked up): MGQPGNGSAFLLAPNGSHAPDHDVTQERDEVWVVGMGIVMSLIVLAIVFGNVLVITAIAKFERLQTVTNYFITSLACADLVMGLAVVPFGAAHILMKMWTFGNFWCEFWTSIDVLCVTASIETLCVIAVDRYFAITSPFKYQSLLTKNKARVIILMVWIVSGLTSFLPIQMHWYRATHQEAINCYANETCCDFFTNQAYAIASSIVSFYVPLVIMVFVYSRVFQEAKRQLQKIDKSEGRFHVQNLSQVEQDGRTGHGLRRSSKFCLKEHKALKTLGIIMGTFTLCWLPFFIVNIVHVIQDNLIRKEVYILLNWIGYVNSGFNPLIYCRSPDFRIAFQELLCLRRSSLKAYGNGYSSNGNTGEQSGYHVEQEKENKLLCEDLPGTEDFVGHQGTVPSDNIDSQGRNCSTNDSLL

Regarding `O=C(O)c1c(Cl)ccc(Cl)c1Cl`, the Potency entry in [1], in assay [2], in assay [3], in [4], in assay [5] and in assay [6] was “inactive” in each case. For the same compound, the Potency result in assay [7], in [8], in [9], in assay [10], in assay [11] and in [12] was “inactive” in each case. The Potency entry in assay [13], in assay [14], in [15], in assay [16] and in assay [17] was “inactive” throughout.

`CCCCCC(C)O` (stereo not given): the Potency entry in assay [1], in [2], in [3], in assay [4], in assay [5] and in [18] was “inactive” throughout. The Potency result in assay [8], in assay [9], in assay [10], in assay [12], in [13] and in [14] was “inactive” each time. In addition, the Potency result in assay [15], in assay [16] and in assay [17] was “inactive” each time.

Take `CCCNC(C)(C)COC(=O)c1ccccc1`: the Potency entry in assay [1], in assay [2], in assay [3], in [4], in [5] and in [6] was “inactive” in each case. For the same compound, the Potency result in assay [7], in assay [8], in assay [9], in assay [10], in assay [11] and in assay [16] was “inactive” in each case. Further, the Potency entry in assay [17] was “inactive”.

`O=C1NCCN1CCN1CCC(c2cn(-c3ccc(F)cc3)c3ccc(Cl)cc23)CC1`: the Potency in [1] is 11.9 µM (active). Moreover, the Potency entry in assay [2], in assay [3], in assay [4], in [5], in assay [6] and in assay [7] was “inactive” each time. For the same compound, the Potency entry in [9], in [11], in [14] and in assay [16] was “inactive” in each case.

`Nc1c[n+](N2CCOCC2)no1`: the Potency entry in [1], in assay [2], in assay [3], in [4], in [5] and in assay [6] was “inactive” throughout. For the same compound, the Potency entry in assay [7], in assay [8], in assay [9], in assay [10], in assay [11] and in [12] was “inactive” each time. For the same compound, the Potency entry in assay [13], in [15], in [16] and in [17] was “inactive” throughout.

`N=C(N)S(=O)O`: the Potency entry in assay [1], in assay [2], in assay [3], in [4], in assay [5] and in assay [18] was “inactive” each time. In addition, the Potency result in assay [7], in assay [9], in assay [10], in [11], in assay [12] and in [13] was “inactive” each time. Besides, the Potency entry in assay [14], in assay [16] and in assay [17] was “inactive” in each case.

Take `Cc1ccc(C(C)OC(=O)C2(C)CCC(C(=O)O)C2(C)C)cc1` (stereo not given): the Potency result in assay [1], in assay [2], in [3], in assay [4], in [5] and in assay [6] was “inactive” each time. The Potency result in [7], in assay [8], in assay [9], in assay [10], in [11] and in assay [12] was “inactive” in each case. Further, the Potency result in assay [14], in [16] and in [17] was “inactive” each time.

For `SCCOCCOCCS`, the Potency entry in [1], in [2], in assay [3], in assay [4], in assay [5] and in assay [6] was “inactive” each time. Also, the Potency entry in assay [7], in assay [8], in [9], in assay [10], in [12] and in assay [13] was “inactive” each time. For the same compound, the Potency entry in [16] and in [17] was “inactive” in each case.

As to `C[C@H]1[C@H]2CC[C@H]3[C@@H]4CC=C5C[C@@H](N(C)C)CC[C@]5(C)[C@H]4CC[C@]23CN1C`, the Potency entry in assay [1], in assay [2], in assay [3], in assay [4], in assay [5] and in [6] was “inactive” in each case. The Potency result in assay [8], in [9], in assay [11], in [12], in assay [13] and in [15] was “inactive” each time. In addition, the Potency result in assay [16] and in assay [17] was “inactive” throughout. Moreover, the Potency in assay [10] is 0.729 µM (active).

`Cc1ccc(C=O)cc1C`: the Potency result in [1], in [2], in assay [3], in [4], in [5] and in [6] was “inactive” each time. The Potency entry in [7], in assay [19], in [8], in assay [9], in [10] and in assay [12] was “inactive” each time. Also, the Potency result in [13], in [14] and in [17] was “inactive” each time.

For the compound `COC(C)(C)OC`, the Potency entry in assay [1], in assay [2], in assay [3], in assay [4], in assay [5] and in assay [18] was “inactive” in each case. Further, the Potency result in assay [8], in assay [9], in assay [10], in assay [11], in assay [12] and in [13] was “inactive” in each case. Further, the Potency entry in assay [14], in assay [16] and in [17] was “inactive” in each case.

Turning to `O=C(O)CC(=O)C(=O)O`, the Potency entry in assay [1], in [2], in assay [3], in assay [4], in assay [5] and in assay [18] was “inactive” throughout. For the same compound, the Potency entry in [7], in [8], in assay [11], in assay [12], in assay [13] and in assay [14] was “inactive” in each case. Besides, the Potency entry in [17] is “inactive”.

For `CC(N)=O`, the Potency result in assay [1], in [2], in assay [3], in [4], in [5] and in [6] was “inactive” each time. The Potency result in assay [7], in [8], in [9], in assay [10], in assay [11] and in [12] was “inactive” each time. The Potency result in [13], in assay [14], in [16] and in [17] was “inactive” in each case.

Source of the values: PubChem BioAssay (Tox21).
